High-throughput results from PubChem BioAssay.
Dicer processing: inhibitors of Dicer pre-microRNA processing, primary screen, biochemical, cat-ELCCA, chemiluminescence | Endoribonuclease Dicer (Homo sapiens), Q9UPY3 | z-score at 25 µM | cat-ELCCA pre-miR-21 Dicer processing; active compounds read high | 6% of 47,000 active; in the data active = z-score above about 3, passing the limit was not always enough;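 also: plate controls were vehicle for no effect and no enzyme for full effect; higher signal means more uncleaved substrate so more Dicer inhibition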
Starred values were filed as active, the others as inactive. This excerpt belongs to a sample that is enriched for hits.

SMILES | Dicer processing
CC(c1ccccc1)n1c(OC(=O)N(C)C)nnc1SCC(=O)c1ccc2c(c1)OCCO2 (configuration not stated) | 3.63*
O=S(=O)(Nc1cc(-c2cccs2)nn1-c1ccc(F)cc1)c1ccc(-c2cc(C(F)(F)F)on2)s1 | -0.08
CCCCC(CC)CNC(=O)C1C2C=CC(O2)C1C(=O)O (configuration not stated) | -0.18
CC1CN(Cc2c(O)ccc3c(=O)c(-c4ccccc4)coc23)CC(C)O1 (configuration not stated) | 26.5
COc1ccc(C2Nc3ccccc3NC3=C2C(=O)CC(c2cccs2)C3)cc1 (configuration not stated) | 23.9
Cc1nnc(SCC(=O)Nc2ccccc2Cl)n1-c1ccc2c(c1)OCCO2 | -0.83
COc1cc(CNCCSc2nnnn2C)ccc1OCc1ccc(Cl)cc1 | 0.32
O=C1C(Oc2ccccc2)C(c2ccc3c(c2)OCO3)N1Cc1ccc2c(c1)OCO2 (configuration not stated) | 0.72
Cc1onc(-c2ccccc2Cl)c1NC(=O)Nc1cc(C(F)(F)F)cc(C(F)(F)F)c1 | -0.28
Cc1ccc(/C(C#N)=C2C=C(Cl)/C(=N/O)C=C\2Cl)cc1 | 3.76*
CC1CC(NC(=S)NCc2csc3ccccc23)CC(C)(C)C1 (configuration not stated) | -1.04
Cc1ncc(S(=O)(=O)C(C)(C)C)c(N)n1 | -0.51
CC(C)(C)OC(=O)N1CCCN(C(=S)Nc2ccccc2N2CCOCC2)CC1 | -0.86
COc1ccc(C2CC(=O)C3=C(C2)Nc2ccccc2NC3c2ccc(OC)c(O)c2)cc1 (configuration not stated) | 1.04
Cc1ccc(C2C3C(=O)N(C(C)C)C(=O)C3ON2c2ccc(Cl)cc2)cc1 (configuration not stated) | -0.78
Cc1cc(C(=O)NNC(N)=S)nn1C | 0.51
COc1cccc(Nc2ncnc3cc(-c4ccccc4)sc23)c1 | 1.77
Cc1ccc(-c2c(C#N)c(N)nc3c2CC(C)CC3)o1 (configuration not stated) | 0
O=C(Nc1csc(C(F)(F)F)c1-c1ccccc1)c1ccco1 | 4.37*
COc1cccc(NC(=O)NCCN2CCN=C2C)c1 | -0.02
Cn1c(=O)c2c(O)c([N+](=O)[O-])c(=O)n(-c3ccccc3)c2n(C)c1=O | -2.18
Cc1c(C(=O)/C=C/N(C)C)sc2ccccc12 | -0.86
O=S(=O)(Nc1cc(C(F)(F)F)cc(C(F)(F)F)c1)c1ccccn1 | -0.69
CN1CCN(CC(=O)N2c3ccccc3C=Cc3ccccc32)CC1 | 7.01*
CN1CCN(Cc2c(O)ccc3c(=O)c(Oc4ccc(C(C)(C)C)cc4)c(C(F)(F)F)oc23)CC1 | 1.95
SMILES | Dicer processing
CC1CCN(c2nc3ccccc3nc2SCC(=O)N2CCOCC2)CC1 | 3.86*
CCOC(=O)c1nn(-c2ccccc2)c2nc(Nc3ccc(Cl)cc3)cc(=O)n12 | 0.66
Cc1cc(=O)n(-c2nc3ccccc3[nH]2)[nH]1 | 4.29*
Cc1nn2c(C(F)(F)F)cc(-c3ccco3)nc2c1-c1ccc(Cl)cc1 | -1.08
O=C(O)c1ccc(Nc2ncnc3ccc(Br)cc23)cc1 | 4.93*
CCCSc1nc2ccccc2n1CC(=O)O | -2
Cc1cc(=O)[nH]c(NCc2ccccc2)n1 | -0.6
COc1ccc(S(=O)(=O)O/N=C(\C)c2ccc(F)c(F)c2)cc1OC | -0.66
CN(C)NC(=O)c1ccc(Oc2cc(Cl)cc(Cl)c2)o1 | 0.28
Nc1ncnc(SCc2ccc(Cl)cc2)n1 | -1.68
CC(C)NC(=O)Nc1csc(-c2ccc(C(F)(F)F)cc2)n1 | -1.79
CC(C)(C)c1ccc(C(=O)Oc2c(Cl)cncc2Cl)cc1 | 0.22
CN(C)c1nc(N2CCOCC2)nc(N(c2ccccc2)c2ccccc2)n1 | 0.61
COC(=O)CS(=O)(=O)c1ccc(C(F)(F)F)cn1 | 3.35*
CC(=O)/C(=C\N(C)C)SCc1ccccc1C | -1.26
Cc1ccc(C)c(CSc2nc(C3CCCCC3)c(C#N)c(=O)[nH]2)c1 | 4.26*
Cc1ccc2nc(Cc3ccc(N)cc3)[nH]c2c1 | 2.66
C=CC[n+]1sc2ccc(Cl)cc2c1C | -0.29
COC(=O)c1sc(SC)c(C#N)c1-c1ccc(C)cc1 | -0.62
COC(=O)c1sc(C(C)(C)C)cc1CSc1ccc(Cl)cc1 | -0.55
CC(O)(CCO)C12CC3CC(CC(C3)C1)C2 (configuration not stated) | -0.24
COc1cccc(C2Nc3ccc(C)cc3-c3cc(C)nn32)c1OC (configuration not stated) | 1.95
CCOC(=O)c1snc2c(=O)[nH]cnc12 | 2.16
CC(C)OC(=O)Cn1c(=O)oc2ccccc21 | 3.97*
Cc1[nH]c(=S)[nH]c(=O)c1Cc1ccc(F)cc1 | -0.29
SMILES | Dicer processing
C=C1SC(=Nc2ccccc2Cl)N(C(=O)c2ccc([N+](=O)[O-])cc2)C1(C)C | -1.18
O=C(NC(=S)N1CCCCC1)c1ccccc1 | 1.36
CCOC(=O)c1c(NC(=S)N2CCCCC2)sc2c1CCN(C(=O)OCC)C2 | -2.04
Nc1ccc(CCc2nc3ccc(N)cc3[nH]2)cc1 | 0
CSc1nnc(COc2ccc(C)c3c2CCC3)n1-c1ccccc1 | -0.78
O=C1OC2(CCCC2)OC(=O)C1=Cc1ccoc1 | 3.46*
CCc1nnc2sc(-c3ccc(N)cc3)nn12 | 3.38*
CCOC(=O)c1cc(-c2ccccc2)sc1NC(=O)Nc1ccc(Cl)c(Cl)c1 | 0.27
O=C(O)c1cccc(Cn2cnc([N+](=O)[O-])n2)c1 | -0.2
CCOC(=O)c1cn(C(=O)c2ccco2)nc1C(F)(F)F | 0.86
Cc1cc(C)c2c(n1)sc1c(N(Cc3ccccc3)Cc3ccccc3)ncnc12 | -0.77
Cc1cc(C)n2nc(C(=O)N3CCOCC3)nc2n1 | 4.44*
CN(C)/C=C(/Sc1nnc(C(F)(F)F)n1C)C(=O)c1ccc(Cl)cc1 | -0.74
Nc1nc2c(nc(NCCCN3CCOCC3)n2[C@H]2O[C@@H](CO)[C@H](O)[C@@H]2O)c(=O)[nH]1 | 3.48*
CC(C)NC(=S)NNC(=O)C1CC2CCC1O2 (configuration not stated) | -1.06
O=C1c2cccc3c(Sc4ccccc4)ccc(c23)C(=O)N1CCc1ccccn1 | 0.73
O=C1Nc2ccccc2/C1=C/c1cnc(-c2ccccc2)[nH]1 | 3.3*
CCc1ccc(C(=O)CC2(O)C(=O)Nc3ccccc32)cc1 (configuration not stated) | -0.1
COC(=O)c1sccc1OS(=O)(=O)c1cc([N+](=O)[O-])ccc1C | -5.45
COc1ccc(C2Nc3c(C)cc(C)cc3-c3cc(C)nn32)cc1OC (configuration not stated) | 1
Cc1ccc(C2CC=CCC2[N+](=O)[O-])cc1 (configuration not stated) | -0.84
Cn1c(=O)[nH]c(=O)c2c1nc1n2CCN1Cc1ccco1 | -0.49
CCOC(=O)C1CC(=O)C(C(=O)OCC)CC1=O (configuration not stated) | -0.45
CNC(=O)NC(=O)Cn1nc2n(c1=O)-c1ccccc1SC2 | 0.34
CC(C)Sc1scc(-c2ccc(Cl)cc2)c1C#N | -1.51
SMILES | Dicer processing
Cn1c(=O)c2c(nc(NCCCO)n2Cc2ccc(Cl)cc2)n(C)c1=O | 3.61*
Cc1ccc(S(=O)(=O)Nc2cc(Cl)c(O)cc2C)cc1 | 4.28*
Cc1cc(Nc2ccccc2C(=O)O)n(-c2c(Cl)cccc2Cl)n1 | -1.54
O=C(CSC(=S)N1CCOCC1)c1ccc(Cl)cc1 | -1.33
CC1=C(C(=O)OCCOc2ccccc2)C(c2ccccc2Br)C2=C(CCCC2=O)N1 (configuration not stated) | 0.27
CCOC(=O)c1c(N=Cc2ccccc2Cl)n[nH]c1C | -2.53
Nc1nnc(SCC(=O)Nc2nncs2)s1 | 3.11*
O=[N+]([O-])c1ccc(/C=N/Nc2nccc(-c3cccnc3)n2)cc1 | 0.3
CSc1ccc(C2Nc3ccccc3NC3=C2C(=O)CC(c2ccc4c(c2)OCO4)C3)cc1 (configuration not stated) | 4.58*
